Values joined by “and” are separate entries in the source; they are usually repeats but may differ in a detail not shown here. Equal values may be shown once. Unmarked numbers belong to inactive results. Results filed as inconclusive are left out. Active and inactive are the calls of the source. Unless noted, the call rests on the fitted dose curve. Peptide text beside a SMILES is read from it.

Assay [1] in a line: Cell Viability - BJ (AID 421).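 Further: potency means the concentration at half of the fitted maximal effect; cells exposed to compound for 40 hours at 37 °C before readout.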 Conditions: BJ fibroblast viability, qHTS. In short, it runs like this: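 Quantitative HTS: ATP depletion in BJ cells after 40 hr compound exposure in complete culture medium, detected with CellTiter-Glo; AC50 from standard Hill fits.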
Background: In qHTS, concentration-response curves come from the screen itself.

Assay [2] can be described thus: Cell Viability - Hek293 (AID 427;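 active means compounds whose dose-response curve shows a full or clear partial loss of cell viability, called from curve shape rather than a numeric limit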;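 further: potency means the concentration at half of the fitted maximal effect; cells exposed to compound for 40 hours at 37 °C before reading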). Conditions: qHTS. The method in brief:
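AC50 values derive from Hill-modelled concentration-response of ATP-based luminescence, normalized between DMSO-only and 100 uM tamoxifen controls. Cells were exposed in complete culture medium for 40 hr at 37 °C before detection.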

Assay [3] is described as follows: Cell Viability - HepG2 (AID 433).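 Further: potency means the concentration at half of the fitted maximal effect; potency for ATP loss meaning cytotoxicity.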 The conditions noted are these: qHTS. The method in brief: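 Cytotoxicity is scored as loss of intracellular ATP in HepG2 cells exposed to compounds for 40 h. Concentration-response curves, normalized to DMSO and 100 uM tamoxifen, give AC50 values.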
A short description of assay [4]: Cell Viability - MRC5 (AID 434).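 Further: potency means the concentration at half of the fitted maximal effect; cells exposed to compound for 40 hours at 37 °C; potency reflects cytotoxicity seen as loss of intracellular ATP.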 Conditions: MRC5 lung fibroblast viability, qHTS. The method in brief: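 AC50 values come from Hill-equation fits of intracellular ATP loss, measured by CellTiter-Glo luminescence. Normal lung fibroblasts (MRC5) had 40 hr compound treatment at 37 C, normalized between DMSO and 100 uM tamoxifen.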
The nature of assay [5]: Cell Viability - Jurkat (AID 426;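 active means dose-dependent loss of cell ATP signal giving a full or clear fitted curve, ranked by lower potency value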;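 further: potency means the concentration at half of the fitted maximal effect; cells exposed to compound for 40 hours at 37 °C before ATP read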). Conditions: qHTS. The method in brief:
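Luminescent ATP read-out (CellTiter-Glo, 20 min at room temperature) after 40 hr compound exposure at 37 °C of Jurkat E6-1 cells, 5000/well. Decreased ATP taken as cytotoxicity; AC50 from standard Hill equation.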

The nature of assay [6]: Cell Viability - SK-N-SH (AID 435).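 Further: potency means the concentration at half of the fitted maximal effect; compound exposure lasted 40 h at 37 °C.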 Conditions: SK-N-SH neuroblastoma cell viability qHTS. In short, it runs like this: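 Cells seeded at 1500 per well and incubated 5 hr at 37 °C. Compound added, then 40 hr at 37 °C. CellTiter-Glo added, 20 min at room temperature, luminescence read.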
The nature of assay [7]: AP1 Signaling Pathway (AID 357; active means well fitted curve in either direction with a large enough effect, not every such curve was filed as active; further: on the % scale 0 is the no-effect control and ±100 the full control effect). Conditions: ME-180 AP-1-bla reporter, EGF-induced, beta-lactamase ratio, 5 h; series mostly up to 17.2 µM. The method in brief:
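ME-180 cells with beta-lactamase reporter under AP-1 response element, stimulated with EC50 EGF; compounds tested in titration series, 5 h at 37 °C. CCF4 substrate added 2.5 h at room temperature; 460/530 nm emission ratio gave %activity and AC50.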

The nature of assay [8]: NFAT Signaling Pathway (AID 444; active means well fitted curve in either direction with a large enough effect, not every such curve was filed as active;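 further: carbachol stimulus at about its EC50 of 1 µM final; on the % scale 0 is the no-effect control and ±100 the full control effect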). The conditions noted are these: Jurkat NFAT-bla M1, carbachol, beta-lactamase ratio, 5 h; at 17.2 µM (top of the series). In short, it runs like this:
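Read-out: CCF4 FRET ratio (460 nm/530 nm) after 1 h RT dye loading, used for %activity and AC50 from titration series. Cells: Jurkat NFAT-β-lactamase/M1 line, treated with compound plus 1 uM carbachol for 5 h, 37 °C.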

Assay [9] in a line: Stat Signaling Pathway (AID 446; active means well fitted curve in either direction with a large enough effect, not every such curve was filed as active;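 further: ME-180 cervical cancer cells given 40 pM IL-6 alongside compound; SIE-controlled beta-lactamase reporter measured as 460/530 nm FRET emission ratio; on the % scale 0 is the no-effect control and ±100 the full control effect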). The conditions noted are these: ME-180 (cervical carcinoma) SIE beta-lactamase reporter, IL-6 stimulated, 5 h; series mostly up to 17.2 µM. In short, it runs like this: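 Overnight-plated ME-180 cells bearing a STAT Inducible Element beta-lactamase reporter; 5 h co-exposure to compound and 40 pM IL-6; values normalized to 300 pM IL-6 and 125 nM JAK inhibitor controls.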

Assay [10] concerns the target Lysosomal acid glucosylceramidase (Homo sapiens) (UniProt P04062). Nature of the assay: Glucocerebrosidase-p2 (AID 348; in the data active means potency below about 10 µM; further: potency means the concentration at half of the fitted maximal effect). Conditions: purified GBA, blue fluorogenic substrate, 40 min. The method in brief:
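Normal human glucocerebrosidase (0.2 nM) with blue fluorogenic substrate (80 uM final) in citrate/phosphate pH 5.9 with 10mM sodium taurocholate, 0.01% tween-20; 40 min RT, NaOH/glycine stop; fluorescence Ex 365/Em 440; AC50 from a titration from 0.6 nM upwards.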

Lysosomal acid glucosylceramidase (Homo sapiens), sequence (P04062 whole entry, looked up): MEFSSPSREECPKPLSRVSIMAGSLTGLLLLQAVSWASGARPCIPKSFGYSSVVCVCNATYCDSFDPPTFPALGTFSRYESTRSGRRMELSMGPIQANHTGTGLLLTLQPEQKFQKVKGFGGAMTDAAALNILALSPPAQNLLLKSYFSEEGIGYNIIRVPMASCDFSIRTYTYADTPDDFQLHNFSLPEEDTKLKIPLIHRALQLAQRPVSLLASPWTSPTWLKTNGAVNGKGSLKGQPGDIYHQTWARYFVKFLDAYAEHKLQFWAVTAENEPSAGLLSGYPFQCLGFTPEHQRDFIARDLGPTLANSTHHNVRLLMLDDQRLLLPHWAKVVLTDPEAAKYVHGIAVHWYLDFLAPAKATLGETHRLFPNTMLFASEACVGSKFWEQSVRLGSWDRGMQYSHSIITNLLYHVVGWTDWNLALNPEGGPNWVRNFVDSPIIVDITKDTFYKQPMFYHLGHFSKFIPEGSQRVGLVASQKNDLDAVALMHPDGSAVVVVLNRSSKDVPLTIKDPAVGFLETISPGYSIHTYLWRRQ

As to `CC1=C(/C=C/C(C)=C/C=C/C(C)=C/CO)C(C)(C)CCC1`, the Potency in [1], in assay [2], in assay [3] and in [4] was over 92 µM throughout.

Take `CCCCC/C=C\C/C=C\CCCCCCCC(=O)O`: the Potency in assay [1], in assay [5], in [2], in assay [3], in assay [4] and in assay [6] was over 92 µM throughout.

With `Cc1onc(-c2ccccc2)c1C(=O)N[C@@H]1C(=O)N2[C@@H]1SC(C)(C)[C@@H]2C(=O)O`, the outcome in [7] and in [9] was inactive. Further, the activity change, negative = inhibition in assay [8] was 24.2%.

`Cc1c(C)c2c(c(C)c1O)CC[C@@](C)(CCC[C@@H](C)CCC[C@@H](C)CCCC(C)C)O2`: the outcome in [7] and in assay [9] was inactive. In [8], the activity change, negative = inhibition was -1.66%.

For `CC1(C)S[C@@H]2[C@H](NC(=O)Cc3ccccc3)C(=O)N2[C@H]1C(=O)O`, the outcome in assay [7] and in assay [9] was inactive. Moreover, in assay [8], the activity change, negative = inhibition is -9.19% and 5.43%.

Consider `O=CCCCC=O`, for which the Potency was over 92 µM in assay [1]; 6.45 µM (active) in [5]; over 92 µM in [2]; over 92 µM in assay [3]; over 92 µM in assay [4].

Take `CC(C)N=c1cc2n(-c3ccc(Cl)cc3)c3ccccc3nc-2cc1Nc1ccc(Cl)cc1`: the activity change, negative = inhibition in assay [8] was -120% (active). Moreover, the result in [9] was inactive.

Turning to `Nc1ccn([C@H]2CS[C@@H](CO)O2)c(=O)n1`, the Potency in [1], in assay [5], in [2], in assay [3], in assay [4] and in assay [6] was over 92 µM each time.

With `Cc1ccccc1`, the Potency in [1], in [5], in assay [2], in assay [3], in [4] and in [6] was over 92 µM each time.

Turning to `CCOc1ccc2c(c1)C(C)=CC(C)(C)N2`, the outcome in assay [7] and in [9] was inactive. Besides, the Potency in assay [1], in [5], in [2], in assay [3], in [4] and in assay [6] was over 92 µM each time. In addition, the activity change, negative = inhibition in assay [8] was 4.3%.

As for `CCCCCCCC(=O)O`, the Potency in [1], in [5], in assay [2], in [3], in [4] and in assay [6] was over 92 µM in each case.

Turning to `Cc1cc(C(=O)NNCc2ccccc2)no1`, the result in assay [7] and in assay [9] was inactive. The activity change, negative = inhibition in [8] is 11.8%.

As to `CC(=O)N[C@@H](CC(=O)O)C(=O)N[C@@H](CCC(=O)O)C(=O)O` (Ac-Asp-Glu-OH), in assay [8], the activity change, negative = inhibition is -12.3%. For the same molecule, in assay [9], the molecule was called inactive.

For the molecule `C[C@@H]1C[C@H]2[C@@H]3CCC4=CC(=O)C=C[C@]4(C)[C@@]3(F)[C@@H](O)C[C@]2(C)[C@@]1(O)C(=O)COP(=O)(O)O`, the outcome in [7] and in assay [9] was inactive.

`C[C@]12C=CC(=O)C=C1CC[C@@H]1[C@@H]2[C@@H](O)C[C@@]2(C)[C@H]1CC[C@]2(O)C(=O)COC(=O)CCC(=O)O`: the outcome in assay [7] and in assay [9] was inactive. The activity change, negative = inhibition in [8] was 20.1%.

Regarding `CN(C)CCCN1c2ccccc2C(C)(C)c2ccccc21`, in assay [10], the Potency is over 11.4 µM. The molecule was classed as inactive in [9].

As to `CC(=O)OCC(=O)[C@@]12OC3(CCCC3)O[C@@H]1C[C@H]1[C@@H]3CCC4=CC(=O)C=C[C@]4(C)[C@@]3(F)[C@@H](O)C[C@@]12C`, the outcome in assay [7] and in [9] was inactive.

Consider `CC(C)(C)C(=O)OCOC(=O)[C@@H]1N2C(=O)[C@@H](N=CN3CCCCCC3)[C@H]2SC1(C)C`, for which the outcome in assay [7] and in assay [9] was inactive.

In the case of `CCCC(=O)O[C@]1(C(=O)COC(C)=O)CC[C@H]2[C@@H]3C[C@H](F)C4=CC(=O)C=C[C@]4(C)[C@@]3(F)[C@@H](O)C[C@@]21C`, the result in assay [7] and in assay [9] was inactive. For the same molecule, the activity change, negative = inhibition in assay [8] is -29.7%.

With `CC(C)(C)NC(=O)[C@@H]1C[C@@H]2CCCC[C@@H]2CN1C[C@@H](O)[C@H](Cc1ccccc1)NC(=O)[C@H](CC(N)=O)NC(=O)c1ccc2ccccc2n1`, the Potency is 46.4 µM (active) in assay [5] and 65.4 µM (active) in assay [3].

In the case of `COC(=O)CCC(=O)CN`, the outcome in [7] and in [9] was inactive.

Regarding `CC(O)CO` (stereo unspecified), the Potency in [1], in [5], in assay [2], in assay [3], in [4] and in assay [6] was over 92 µM each time.

As to `CCCCCCCC/C=C\CCCCCCCC(=O)O`, the Potency in [1], in assay [5], in assay [2], in assay [3], in assay [4] and in [6] was over 92 µM throughout.

As to `Nc1c(Br)cc(Br)cc1CNC1CCC(O)CC1` (stereo unspecified), the result in assay [7] and in [9] was inactive. The activity change, negative = inhibition in [8] was 0.0265%.
